{"source": "PubChem BioAssay (EPA / NIEHS)", "note": "The source made the active and inactive calls. The calls were made as follows: active = hit-call score of the fitted dose curve at least 0.9, where 1 is the maximum; inactive = score below 0.9."}
{"read-out": "Interferon-gamma inducible Protein 10 (IP10), CXCL10 (gene 3627)", "test": "BSK_hDFCGF_IP10: BioMAP Diversity Plus: hDFCGF Assay for Interferon-gamma inducible Protein 10 (IP10) Biomarker Activity (AID 2283053)", "conditions": "primary human foreskin fibroblasts; actives raise or lower the signal", "experimental": "BSK_hDFCGF is a cell-based, multiplexed-readout assay that uses foreskin fibroblast, a human skin primary cell, with measurements taken at 24 hours after chemical dosing in a 96-well plate.BSK_hDFCGF_IP10 is an assay component measured in the BSK_hDFCGF assay. It measures IP-10 antibody related to regulation of gene expression using ELISA technology.Data from the assay component BSK_hDFCGF_IP10 was analyzed into 1 assay endpoint. This assay endpoint, BSK_hDFCGF_IP10, was analyzed with bidirectional fitting relative to DMSO as the negative control and baseline of activity. Using a type of binding reporter, gain or loss-of-signal activity can be used to understand changes in the signaling as they relate to the gene CXCL10. Furthermore, this assay endpoint can be referred to as a primary readout, because this assay has produced multiple assay endpoints where this one serves a signaling function. To generalize the intended target to other relatable targets, this assay endpoint is annotated to the cytokine intended target family, where the subfamily is chemotactic factor.\nThe levels of cell surface (or secreted, indicated by the prefix \"s\") biomarker endpoints were measured by ELISA. Overt cytotoxicity to cells in confluent adherent cultures (all systems other than the BT system) was assessed by measuring total protein levels using sulforhodamine B (SRB) staining in parallel cultures at the time of biomarker measurements, indicated as SRB endpoints. For proliferation assays for adherent cell types, individual cell types are cultured at sub-confluence and relative cell numbers quantified by SRB staining at time points optimized for each system (48 h: 3C and CASM3C systems; 72 h: BT and HDF3CGF systems; 96 h: SAg system). SRB was performed by staining cells with 0.1% SRB after fixation with 10% TCA and reading wells at 560 nm.Viability and proliferation of PBMC (T cells) was quantified by Alamar Blue reduction for the SAg and BT systems. For PBMC viability (referred to as PBMC Cytotoxicity within the assay endpoint names), cells were plated (75,000/well in a 96-well plate) and then chemical samples added for 1 h before addition of activators, SEB and TSST-1 (20 ng/mL final concentration each). Cells were incubated for 90 h. Then, Alamar Blue (20 uL/well) (Invitrogen, Cat DAL1100) was added for 6 h, and the plates were read with a fluorescence microplate reader at 546/580 nm (excitation/emission). For PBMC proliferation, cells were plated and activated as above but incubated for only 16 h prior to addition of Alamar Blue. Plates were read after 6 h."}
{"smiles": "CNC(=O)N(C)c1nnc(C(C)(C)C)s1", "outcome": "inactive"}
{"smiles": "Nc1c(Cl)c(Cl)nc(C(=O)O)c1Cl", "outcome": "inactive"}
{"smiles": "CS(=O)(=O)c1cc(C(F)(F)F)ccc1C(=O)c1cnoc1C1CC1", "outcome": "inactive"}
{"smiles": "CSC(=O)c1c(C(F)F)nc(C(F)(F)F)c(C(=O)SC)c1CC(C)C", "AC50": "25.5 µM (active)"}
{"smiles": "O=P(O)(O)CCCl", "outcome": "inactive"}
{"smiles": "CN/C(=N\\[N+](=O)[O-])NCc1cnc(Cl)s1", "outcome": "inactive"}
{"smiles": "COC(=O)c1c(C(F)F)nc(C(F)(F)F)c(C2=NCCS2)c1CC(C)C", "AC50": "6.09 µM (active)"}
{"smiles": "CCSC(=O)N1CCCCCC1", "outcome": "inactive"}
{"smiles": "C=CCOC(=O)C(C)(C)OC(=O)c1cc(-n2c(=O)cc(C(F)(F)F)n(C)c2=O)ccc1Cl", "AC50": "1.2 µM (active)"}
{"smiles": "CCNP(=S)(OC)O/C(C)=C/C(=O)OC(C)C", "note": "(stereo not given)", "outcome": "inactive"}
{"smiles": "CCCCC(O)(Cn1cncn1)c1ccc(Cl)cc1Cl", "note": "(stereo not given)", "AC50": "32.9 µM (active)"}
{"smiles": "CCCCOCN(C(=O)CCl)c1c(CC)cccc1CC", "AC50": "24.6 µM (active)"}
{"smiles": "COc1ccc(-c2ccccc2)cc1NNC(=O)OC(C)C", "outcome": "inactive"}
{"smiles": "COc1cc(OC)nc(NC(=O)NS(=O)(=O)c2ncccc2OCC(F)(F)F)n1", "outcome": "inactive"}
{"smiles": "CN=C=S", "AC50": "16.6 µM (active)"}
{"smiles": "CC(C)N1C(=O)N(c2ccccc2)CSC1=NC(C)(C)C", "AC50": "15.7 µM (active)"}
{"smiles": "CCC(C)n1c(=O)[nH]c(C)c(Br)c1=O", "note": "(stereo not given)", "outcome": "inactive"}
{"smiles": "CC(C)N1C(=O)c2ccccc2NS1(=O)=O", "AC50": "13.4 µM (active)"}
{"smiles": "Cn1c(-c2ccccc2)cc(-c2ccccc2)[n+]1C", "outcome": "inactive"}
{"smiles": "COP(=O)(OC)O/C(C)=C/C(=O)N(C)C", "outcome": "inactive"}
{"smiles": "CCCC(=NOCC)C1=C(O)CC(CC(C)SCC)CC1=O", "note": "(stereo not given)", "outcome": "inactive"}
{"smiles": "COCC(C)N(C(=O)CCl)c1c(C)csc1C", "note": "(stereo not given)", "outcome": "inactive"}
{"smiles": "CC1(C)C(C(=O)OC(C#N)c2cccc(Oc3ccccc3)c2)C1(C)C", "note": "(stereo not given)", "outcome": "inactive"}
{"smiles": "CC(C)Nc1nc(Cl)nc(NC(C)C)n1", "outcome": "inactive"}
{"smiles": "CO/N=C(/C1=NOCCO1)c1ccccc1Oc1ncnc(Oc2ccccc2Cl)c1F", "outcome": "inactive"}
{"smiles": "COC(=O)NC(=S)Nc1ccccc1NC(=S)NC(=O)OC", "outcome": "inactive"}
{"smiles": "Cc1c(COC(=O)[C@@H]2[C@H](/C=C(\\Cl)C(F)(F)F)C2(C)C)cccc1-c1ccccc1", "outcome": "inactive"}
{"smiles": "O=C(Nc1ccccc1-c1ccc(Cl)cc1)c1cccnc1Cl", "outcome": "inactive"}
{"smiles": "CCOc1nc(F)cc2nc(S(=O)(=O)Nc3c(Cl)cccc3Cl)nn12", "outcome": "inactive"}
{"smiles": "CC1(C)C(C=C(Cl)Cl)C1C(=O)OC(C#N)c1cccc(Oc2ccccc2)c1", "note": "(stereo not given)", "outcome": "inactive"}
{"smiles": "CCN(CC)c1nc(C)cc(OP(=S)(OC)OC)n1", "AC50": "20 µM (active)"}
{"smiles": "COCc1cnc(C2=NC(C)(C(C)C)C(=O)N2)c(C(=O)O)c1", "note": "(stereo not given)", "outcome": "inactive"}
{"smiles": "COP(=S)(OC)Oc1ccc([N+](=O)[O-])c(C)c1", "AC50": "14 µM (active)"}
{"smiles": "O=c1n(Cl)c(=O)n(Cl)c(=O)n1Cl", "AC50": "20 µM (active)"}
{"smiles": "Cc1cc(C)nc(Nc2ccccc2)n1", "outcome": "inactive"}
{"smiles": "O=C1C2CC=CCC2C(=O)N1SC(Cl)(Cl)Cl", "note": "(stereo not given)", "AC50": "6.95 µM (active)"}
{"smiles": "COC(=O)N(C(=O)N1CO[C@@]2(C(=O)OC)Cc3cc(Cl)ccc3C2=N1)c1ccc(OC(F)(F)F)cc1", "AC50": "13.5 µM (active)"}
{"smiles": "Clc1cccc(C(Cl)(Cl)Cl)n1", "AC50": "29.8 µM (active)"}
{"smiles": "CC(C)NC(=O)N1CC(=O)N(c2cc(Cl)cc(Cl)c2)C1=O", "outcome": "inactive"}
{"smiles": "Nc1c(Cl)c(F)nc(OCC(=O)O)c1Cl", "outcome": "inactive"}
